About 5,000 (1.2%) of roughly 410,000 compounds were called active. Roughly 13% stayed inconclusive and do not appear here. Calls follow the shape of the dose curve; as a rule, active = well fitted inhibition curve with a large enough effect; inconclusive = small, poorly fitted or top-dose-only effect; inactive = no such curve, though single readings can be large or run the other way. Shown is part of a subset that was picked to be rich in actives.
assay: qHTS for Inhibitors of TGF-b; conditions: HepG2 CAGA-GFP TGF-b/SMAD3 reporter, GFP fluorescence, 18 h, TGF-beta stimulated, 500 pg/mL final; series mostly up to 46.1 µM; also: nearly all actives have a fitted effect of over 65% in size
Outline: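 First, reporter cells (HEPG2 CAGA-GFP) rested 2 h at 37 degrees C. Next, compounds were pinned in and TGF-beta added to 500 pg/mL final. After 18 h, GFP was imaged per cell and summed per well.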
Potency is read from the fitted curve at half-maximal effect.

Potency, active:
CC1=C(c2ccc(C)cc2)S(=O)(=O)NC1=NCCCN1CCN(c2cc(C)ccc2C)CC1 20 µM, CCCSC(=S)NC1CCS(=O)(=O)C1 (stereo unspecified) 11.2 µM, NC1=CC(=O)C(=O)c2cccnc21 7.94 µM, Cn1c(=O)n(C)c2cc(S(=O)(=O)N3CCCc4ccccc43)ccc21 12.6 µM, Cc1cccc2sc(N(CCCN(C)C)C(=O)CCS(=O)(=O)c3ccccc3)nc12 3.16 µM, COc1cccc(CNc2nc(NCc3ccccc3OC)nc3ccsc23)c1 10 µM, Fc1ccc2[nH]c3c(N4CCN(Cc5ccc6c(c5)OCO6)CC4)ncnc3c2c1 17.8 µM, CCOc1ccc2nc(N(CCCN(C)C)C(=O)c3ccc(C(=O)c4ccccc4)cc3)sc2c1 22.4 µM, CCCOc1ccc(C(=O)C(CCC(CNCC)C(=O)c2ccc(OCCC)cc2)CNCC)cc1 (stereo unspecified) 3.16 µM, COc1ccccc1CC1(C)C(=O)Nc2ccc(OC(F)(F)F)cc21 (stereo unspecified) 20 µM, O=S(=O)(Nc1cccc2cccnc12)c1cccc2cccnc12 1.78 µM, Cc1ccc(Cl)cc1N(C)C(=O)Cn1nc(Cc2cccnc2)c2ccccc2c1=O 12.6 µM, O=Cc1cn(CCOc2ccc(F)cc2)c2ccccc12 3.98 µM, CNc1nc(Nc2ccc(C)c(Cl)c2)nc(N)c1[N+](=O)[O-] 11.2 µM, CCOC(=O)c1c(C)[nH]c2c1-c1ccccc1C(=O)C2=O 1.26 µM, COc1cccc(N=C2SC(C(=O)Nc3cccc(Cl)c3)CC(=O)N2C)c1 (stereo unspecified) 10 µM, Cc1ccc(C)c(S(=O)(=O)N2CCN(CC(=O)Nc3ccc([N+](=O)[O-])cc3)CC2)c1 8.91 µM, O=C(CCC(=O)N1CCN(S(=O)(=O)c2ccc(Cl)cc2)CC1)NCc1cccc(C(F)(F)F)c1 7.08 µM

Potency, inactive:
O=C(Nc1cc(C(F)(F)F)ccc1Cl)c1cc2nc(-c3ccc4c(c3)OCO4)cc(C(F)(F)F)n2n1, COc1ccc(C2(O)C(=O)Nc3ccccc32)cc1 (stereo unspecified), COc1ccc(/C=C/c2noc(-c3ccccc3O)n2)cc1OC, COc1ccc2[nH]c3c(c2c1)CCN1C(=O)C(CC(=O)NCCCN(C)C)C[C@H](C(=O)N2CCOCC2)[C@@]31CCC1CCCC1 (stereo partly specified), CC(=O)c1ccc(NC(=O)CSc2c(C(C)C)cnc3c2c(=O)n(C)c(=O)n3C)cc1, Nc1ncnc2nnsc12, CCCN(CCC)S(=O)(=O)c1ccc(C(=O)Nc2sc3c(c2C(=O)OC)CCN(CC)C3)cc1, Cc1ccc(S(=O)(=O)N2CCN(CC(=O)N/N=C/c3ccc(Br)s3)CC2)cc1, COc1ccc(CCNc2nc3c(-c4cccc(F)c4)nnn3c3ccccc23)cc1OC, CCOc1ccc(NC(=O)CN(Cc2ccccc2)S(=O)(=O)c2ccc(Cl)cc2)cc1, O=C(CC(c1cccs1)N1Cc2ccccc2C1=O)Nc1ccc(F)c(F)c1 (stereo unspecified), COc1ccccc1CNc1ccc(-c2nc(-c3ccccc3C)no2)cc1[N+](=O)[O-], Cc1ccc(CNC(=O)CSc2c3c(nc4cc(Cl)ccc24)CCCC3)cc1, CCCCN(C)CCCNC(=O)CN1N=C(c2ccc(OC)cc2)CCC1=O, Cc1oc(-c2ccccc2F)nc1CN1CCC(C(=O)NCCc2ccc(Cl)cc2)CC1, Cc1ccc(Nc2ccccc2N)cc1, COc1cc(NC(=O)c2cc(C3CC3)nc3c2c(C)nn3-c2ccccc2)cc(OC)c1, CC(C)[C@@H](NC(=O)OC(C)(C)C)C(=O)NCC1CCC(C(=O)N[C@@H](Cc2ccccc2)C(=O)O)CC1 (stereo partly specified), Cn1nc(-c2ccccc2)c(-c2ccccc2)c(C(=O)Nc2ccc(S(N)(=O)=O)cc2)c1=O, Cc1cc(NC(=O)CC(C)C)cc(-c2nc3ncccc3o2)c1O, CC(NC(=S)Nc1ccccc1)C1COc2ccccc2O1 (stereo unspecified), CCNC(=S)N1CCN(c2ncccn2)CC1, Cc1ccc(-n2ncc(C(=O)NC3CC3)c2C2CCN(C(=O)OC(C)(C)C)CC2)c(C)c1, Cc1ccc(NC(=O)CSc2nc3c([nH]c4ccccc43)c(=O)n2-c2ccccc2)c(C)c1, NC(=O)C1CCN(C(=O)COc2cccc3cccnc23)CC1, CC(C)(CCl)C(=O)Nc1ccc(Sc2ccc(F)cc2)cc1, CCOc1ccc(NC(=O)c2cnn(-c3ccccc3)c2-n2cccc2)cc1, Cc1cc(OCC(=O)Nc2ncn[nH]2)c(C)c(C)c1Br, CN(C)C(=O)c1cccc(-c2cnc3c(NC=O)cc(-c4ccc(C(=O)N5CCOCC5)cc4)cn23)c1, CC(=O)Nc1c(C)nn(-c2ccccc2)c1N1CCC(C(=O)Nc2cc(Cl)ccc2C)CC1, CCCCN(CC)C(=O)c1c[nH]c2ccc(S(=O)(=O)Nc3cccc(OC)c3)cc2c1=O, Cc1c(C(=O)Nc2ccccn2)oc2ccc(Br)cc12, Cc1ccc(S(=O)(=O)NCc2nc3nc(C)cc(C)n3n2)cc1, Cc1ccc(OCC(=O)OCc2cc(=O)n3nc(C4CC4)sc3n2)cc1C, CCOC(=O)C1=CC[C@@H](c2ccccc2)N(S(=O)(=O)c2ccc(C)cc2)[C@H]1c1cccc(OC)c1, Cc1ccc(NC(=O)C(=O)NCC(c2cccnc2)N2CCOCC2)cc1 (stereo unspecified), O=C(N/N=C\c1cccnc1)c1cc(-c2ccccc2)nc2c(Cl)cccc12, CCCn1c2ccccc2c2cnn(CC(=O)NCCCOC(C)C)c(=O)c21, Oc1c(C(c2ccccc2Cl)N2CCOCC2)sc2nc(-c3ccco3)nn12 (stereo unspecified), Cc1ccc(C)c(Nc2nnc(-c3ccc(C)c(S(=O)(=O)N4CCCCC4)c3)c3ccccc23)c1, COc1ccc(/C=C/c2ccnc3ccccc23)cc1OC, C#CCOc1ccc(C2CC(=O)Nc3c2c(C)nn3-c2nc(C)cc(C)n2)cc1 (stereo unspecified), COc1ccc(-c2cc(NC=O)c3ncc(-c4ccccc4)n3c2)cc1OC, CC[C@@H](C)[C@@H]1CN([C@@H](C)CN2CCC[C@H]2CN2C(N)=NC[C@H]2C(C)C)C(=N)N1CCc1ccc(Cl)c(Cl)c1, CCOC(=O)c1cc2c(n(-c3ccc(C)cc3)c1=O)CCCC2=O, COc1ccccc1CNS(=O)(=O)c1ccc2c(c1)NC(=O)CS2, CNC(=O)C[C@H]1C(=O)N(c2ccc(OC)cc2)C[C@@H]1Cc1ccccc1, COC(=O)c1c(NC(=O)c2cc(=O)c3c(C)cc(C)cc3o2)sc2c1CCCC2, CCCN(CCC)CCNC(=O)c1cc2c(C)nc3ccccc3c2o1, Cc1ccc2sc(N(Cc3cccnc3)C(=O)C3COc4ccccc4O3)nc2c1C (stereo unspecified), Cc1nnc(NCc2ccccc2)c2c1nnn2Cc1ccc(F)cc1, Cc1c(Cl)cccc1NC(=O)C1CCCN(c2ncnc3onc(C)c23)C1 (stereo unspecified), CSc1ccccc1NC(=O)CCS(=O)(=O)c1nc(-c2cccs2)cc(C(F)(F)F)n1, CC(CNC(=O)c1nnc(Cc2cccc(F)c2)o1)c1ccccc1 (stereo unspecified), CCc1nn(CC(=O)Nc2cc(C)cc(C)c2)c(=O)c2cc3sccc3n12, O=C(NCc1ccccc1)c1ccc2c(c1)nc1n2CCCCC1, COc1ccc(NC(=O)c2sc3nc[nH]c(=O)c3c2C)cc1, COc1ccc(CCNc2ncnc3onc(-c4ccc(Cl)cc4)c23)c(OC)c1, Cn1c(=O)n(C)c2cc(C(=O)Nc3ccc(Br)cc3)ccc21, CCOc1ccccc1C(=O)Nc1ccc(S(=O)(=O)N2CCCCC2c2cccnc2)cc1 (stereo unspecified), Cc1c(CNC2CCCCC2)c(C(=O)O)c(C)n1Cc1cccc(Cl)c1, CN1c2ccc(Cl)cc2-c2nc(SCC(=O)Nc3cc(F)ccc3F)ncc2S1(=O)=O, COc1ccc(-c2ccc(OC)c(C3C4C=CCC(C)C4C(=O)N3Cc3ccccc3)c2)cc1C (stereo unspecified), CC1CC(C)CN(C(=O)C2CC(=O)N(c3ccc(F)cc3)C2)C1 (stereo unspecified), COc1ccc(-c2cn3c(C)c(C(=O)Nc4cc(C)cc(C)c4)sc3n2)cc1, CC(C)c1ccc(OCC(=O)N(Cc2ccc(N(C)C)cc2)C2CCS(=O)(=O)C2)cc1 (stereo unspecified), COc1ccccc1CNC(=O)C(=O)NCC(c1cccs1)S(=O)(=O)c1cccs1 (stereo unspecified), Cc1cccc(C)c1-n1ncc(C(=O)NCCCN2CCCCC2)c1C1CCN(C(=O)OC(C)(C)C)CC1, COC(=O)c1c(C)oc2ccc(N(C(=O)Oc3ccccc3)S(=O)(=O)c3ccccc3)cc12, COc1cc(Br)cc2cc(S(=O)(=O)c3ccccc3)c(=O)oc12, CCc1ccc(S(=O)(=O)Nc2cc3c(C(=O)OCc4ccccc4)c(C)oc3c3ccccc23)cc1, COc1ccc(NC(=O)N(C)C[C@H]2Oc3ccc(NC(=O)C4CC4)cc3C(=O)N([C@H](C)CO)C[C@@H]2C)cc1, C(=Nc1ccc(/C=C/c2ccnc3ccccc23)cc1)c1cc2c3c(c1)CCCN3CCC2, O=C(CC(NCc1cccnc1)C(=O)O)Nc1ccc(O)cc1 (stereo unspecified), Cc1cc(C)n(-c2nc(C(F)(F)F)nc3ccccc23)n1, Cc1ccc(-c2cnc(C3CC3)o2)cc1S(=O)(=O)Nc1cccc(C)c1C, Cc1c(C)n(Cc2ccc(Cl)cc2)c2ccc(C(=O)N3CCN(c4ccccc4F)CC3)cc12, Cc1ccc(-c2nnc(Nc3cccc(Br)c3)c3ccccc23)cc1S(=O)(=O)NCC1CCCO1 (stereo unspecified), CSc1ncc(C(=O)NCc2ccccc2Cl)c(C(F)(F)F)n1, COC(=O)c1ccc(OC)c(Cn2c(=O)n(Cc3ccccc3)c(=O)c3c2c2cc(OC)ccc2n3C)c1, COc1ccc(CCNCc2c(C(=O)O)c(C)n(Cc3cccc(C)c3)c2C)cc1OC, COc1ccc(S(=O)(=O)c2c(Nc3cccc(Cl)c3)sc(C(=O)c3ccccc3)c2N)cc1, COc1ccc(CN2C(=O)C(CC(=O)NCc3cccc4ccccc34)CC(C(=O)N3CCOCC3)=C2C)cc1 (stereo unspecified)
